# Test results: PubChem BioAssay (NCATS)
# Several values for one entry are separate records, joined by “and”; a condition that tells them apart may be missing. Equal values may be shown once. Results filed as inconclusive are left out. Unmarked numbers belong to inactive results. Activity calls are given as the source filed them. The call rests on the fitted dose curve.
# Experiments:
# [1] = molecular target: Bile acid receptor (Homo sapiens) (UniProt Q96RI1); assay: qHTS assay for small molecule agonists of farnesoid X receptor signaling (AID 588527); conditions: HEK293T FXR-UAS-bla, beta-lactamase ratio, 16 h; activation: stronger effect = higher value;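 further: series mostly up to about 77 µM; 0% = vehicle basal and 100% = reference agonist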
# Chain of Bile acid receptor (Homo sapiens) (Q96RI1 whole entry, looked up): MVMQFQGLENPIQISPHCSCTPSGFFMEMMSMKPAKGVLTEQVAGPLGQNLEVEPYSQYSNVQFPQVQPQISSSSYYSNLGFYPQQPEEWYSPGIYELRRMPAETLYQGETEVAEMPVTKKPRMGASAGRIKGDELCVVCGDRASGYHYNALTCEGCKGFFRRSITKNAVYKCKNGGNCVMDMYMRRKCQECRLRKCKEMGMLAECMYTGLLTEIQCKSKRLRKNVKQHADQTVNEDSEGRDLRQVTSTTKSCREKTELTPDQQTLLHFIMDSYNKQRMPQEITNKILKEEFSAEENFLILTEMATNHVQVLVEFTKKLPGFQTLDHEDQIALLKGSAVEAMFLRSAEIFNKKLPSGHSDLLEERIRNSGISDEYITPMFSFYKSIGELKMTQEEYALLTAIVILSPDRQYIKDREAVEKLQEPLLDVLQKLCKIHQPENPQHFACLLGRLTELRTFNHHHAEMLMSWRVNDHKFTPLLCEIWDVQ
# Procedure, shortened: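 Quantitative HTS used FXR-UAS-bla HEK293T cells with 16 h compound incubation at 37 C. EC50 values came from concentration-response curves normalized to chenodeoxycholic acid.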
# [2] = molecular target: Peroxisome proliferator-activated receptor delta (Homo sapiens) (UniProt Q03181); assay: qHTS assay for small molecule agonists of peroxisome proliferator-activated receptor delta signaling (AID 588534);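 further: 0% = DMSO basal wells and 100% = positive control agonist at 10 µM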
# Chain of Peroxisome proliferator-activated receptor delta (Homo sapiens) (Q03181 whole entry, looked up): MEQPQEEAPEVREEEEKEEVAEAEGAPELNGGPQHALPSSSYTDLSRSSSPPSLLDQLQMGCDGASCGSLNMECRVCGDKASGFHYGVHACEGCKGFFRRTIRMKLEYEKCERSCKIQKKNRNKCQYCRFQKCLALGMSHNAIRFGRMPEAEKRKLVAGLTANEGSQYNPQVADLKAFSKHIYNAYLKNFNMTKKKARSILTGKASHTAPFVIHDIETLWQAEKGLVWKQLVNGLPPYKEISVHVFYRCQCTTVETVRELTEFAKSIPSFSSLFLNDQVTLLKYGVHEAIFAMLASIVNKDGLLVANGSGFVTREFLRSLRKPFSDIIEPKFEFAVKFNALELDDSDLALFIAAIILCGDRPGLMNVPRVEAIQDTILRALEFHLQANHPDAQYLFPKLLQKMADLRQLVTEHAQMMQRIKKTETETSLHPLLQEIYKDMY
# Procedure, shortened: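 EC50 and efficacy values derive from Hill fits of a concentration series in a beta-lactamase reporter cell assay. Exposure is 18 hrs at 37 C, with CCF4 fluorescence as the readout.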
SMILES,activation [1],outcome [2]
CC(C)=CCl,-3.14%,inactive
CC1=CC(=O)CC(C)(C)C1(O)/C=C/C(C)=C\C(=O)O (stereo not given),-3.19%,inactive
CCCCOC(=O)[C@@H](C)Oc1ccc(Oc2ccc(C(F)(F)F)cn2)cc1,-2.63%,inactive
Cc1c(C(=O)O)c(O)cc2c1C(=O)c1c(O)c([C@H]3O[C@H](CO)[C@@H](O)[C@H](O)[C@H]3O)c(O)c(O)c1C2=O,-1.49%,inactive
C=CC(=O)CC,3.81%,inactive
C=C(C)C(=O)OCCCCCC,-1.11%,inactive
C=C(C)C(=O)OCC(C)C,-0.219%,inactive
C/C(Cl)=C/CCl,0.345%,inactive
CC(CCC(=O)O)(c1ccc(O)cc1)c1ccc(O)cc1,-2.09% and 0.383%,inactive
Cn1c(=O)[nH]c(=O)n(C2CCC(O)CC2)c1=O (stereo not given),-4.56%,inactive
CCCCCCCCC1CO1 (stereo not given),0.755%,inactive
O=C(O)c1ccc(CO)o1,0.258%,inactive
NC=O,-0.541%,inactive
CCOc1cc(OCC)c(C(C)=O)cc1OCC,0.582%,inactive
COC(C)=O,-0.0908%,inactive
CC(C)CCOC(=O)/C=C/c1ccccc1,-2.58%,inactive
O=C(O)c1ccc(Cl)cc1Cl,-2.47%,inactive
CN(C)CCCNCCCN,2.54%,inactive
CCc1c(C(=O)O)c(=O)cnn1-c1ccc(Cl)cc1,1.28%,inactive
CC(=O)c1c(C)c([N+](=O)[O-])c(C(C)(C)C)c([N+](=O)[O-])c1C,1.55%,inactive

SMILES,activation [1],outcome [2]
CC#N,-1.26%,inactive
Cc1ccc(C)c(O)c1,2.07%,inactive
Cc1ccc2oc(=O)ccc2c1,0.64% and 1.95%,inactive
COC(=O)c1ccc(CNS(C)(=O)=O)cc1S(=O)(=O)NC(=O)Nc1nc(OC)cc(OC)n1,-2.61%,inactive
O=c1n(CCO)c(=O)n(CCO)c(=O)n1CCO,0.713%,inactive
CO[Si](CCCOCC1CO1)(OC)OC (stereo not given),-0.427%,inactive
C1=C/CC/C=C/CC/C=C/CC/1,-1.27%,inactive
CCOCCOCC,-1.11%,inactive
CCC(O)C(C)(C)C (stereo not given),0.367%,inactive
CCOc1ccc(NC(=O)OC(C)C)cc1OCC,-1.45%,inactive
CCCCCCOCCOCCO,-1.2%,inactive
Cc1ccc(CO)cc1,-3.46%,inactive
O=C(O)c1ccccc1Cl,1.39%,inactive
C=C(C)C(=O)OCCCCCCCCCC,-1.22%,inactive
O=C(O)CN(CCO)CCN(CC(=O)O)CC(=O)O,-2.73%,inactive
CCc1ccc(C(c2ccc(CC)cc2)C(Cl)Cl)cc1,3.04%,inactive
Cc1ccc(C)cc1,-1.18%,inactive
Cc1cc(C)cc([N+](=O)[O-])c1,-0.797%,inactive
CCCCCCCCCCCCO,-2.63%,inactive
O=[N+]([O-])c1cc(Cl)c(Cl)c(Cl)c1Cl,-3.36%,inactive
